Drawing on PubChem BioAssay (NCI), this text covers growth for eight compounds.

Structures are written as SMILES. About 83,000 compounds went through this panel and 20% of them were active in at least one assay; those are over-represented in the sample as a whole.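 For each line, cells grew in 96-well plates with the test compound present at a single concentration for 48 hours.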 Values without a mark were called inactive. Active and inactive are the calls of the source. The calls were made as follows: active = growth percent below 10; inactive = the rest.

Assay in all cases: NCI-60 one-dose screen, 48 h (100 = growth as untreated, 0 = no growth, -100 = all killed)
What all share (settings): 10 µM unless noted

Assay [1] concerns SK-MEL-2 melanoma.
Assay [2] relates to EKVX NSCLC.
The subject of assay [3] is SN12C renal.
In assay [4] the test system is UO-31 renal.
In assay [5] the test system is TK-10 renal.
The subject of assay [6] is ACHN renal.
Assay [7] concerns CAKI-1 renal.
Assay [8] concerns A498 renal.
In assay [9] the test system is CCRF-CEM leukemia.
The subject of assay [10] is MOLT-4 leukemia.
Assay [11] concerns SR leukemia.
The subject of assay [12] is RPMI-8226 leukemia.
Assay [13] deals with OVCAR-8 ovarian.
Assay [14] deals with OVCAR-5 ovarian.
Assay [15] has as its system OVCAR-4 ovarian.
For assay [16], the system named is SK-OV-3 ovarian.
Assay [17] concerns OVCAR-3 ovarian.
The test system of assay [18] is HS 578T breast.
The test system of assay [19] is NCI/ADR-RES ovarian.

Turning to `CC[n+]1c(/C=C/c2ccc(N3CCCC3)cc2)cccc1/C=C/c1ccc(N2CCCC2)cc1`, the growth is -89.8% (active) in assay [1]; -76.4% (active) in assay [2]; -79.9% (active) in assay [3]; -92.6% (active) in assay [4]; -80.5% (active) in assay [5]; -96.3% (active) in [6]. The growth in [7] is -67.9% (active); in assay [8], -93% (active); in assay [9], -7.16% (active); in assay [10] it was 10.3%; in assay [11] it was 57.2%; in assay [12], -41.1% (active). For the same compound, the growth in assay [13] was -87.3% (active); in assay [14] it was -80.1% (active); in [15] it was -73.8% (active); in assay [16], -95.6% (active); in [17], -90.1% (active); in [18] it was -70.2% (active). In addition, the growth in assay [19] is -68.6% (active).
On to `COc1ccc(C(=O)COc2cccc(/C=C3\COc4ccc5ccccc5c4C3=O)c2)cc1`, for which the growth in [1] was 52.6%; in [2], 45.4%; in [3], 68.6%; in assay [4] it was -29.5% (active); in assay [5], 125%; in [6], 143%. For the same compound, the growth in assay [7] is 71.9%; in assay [8] it was 88.8%; in [9], 13.3%; in assay [10] it was 44.4%; in assay [11], 35%; in assay [12], 2.86% (active). Besides, the growth in [13] was 36.9%; in [14], 98.3%; in [15] it was 28.1%; in assay [16], 95.7%; in assay [17], 64%; in assay [18], 88%. Moreover, the growth in assay [19] is 46.5%.
On to `Cc1ccc(S(=O)(=O)NCCN2c3nc4ccccc4cc3Sc3cc4ccccc4nc32)cc1`, for which the growth in assay [1] is 44.2%; in assay [2], 70.3%; in assay [3] it was 66%; in [4], -32% (active); in assay [5], 84.5%; in assay [6] it was 54.2%. Further, the growth in assay [7] is 92.5%; in [8] it was 149%; in [9], 93.7%; in assay [10], 108%; in assay [11] it was 73.7%; in assay [12], 78.7%. Moreover, the growth was 34.1% in [13]; 85.6% in assay [14]; 22.9% in assay [15]; 53.3% in assay [16]; 33.4% in assay [18].
For `COc1ccc(C(=O)COc2ccc(/C=C3\Oc4ccc5ccccc5c4C3=O)cc2)cc1`, the growth is 77.9% in assay [1]; 90.9% in assay [2]; 91.8% in assay [3]; -2.22% (active) in assay [4]; 142% in assay [5]; 156% in [6]. The growth in [7] was 96%; in assay [8] it was 102%; in assay [9], -21.9% (active); in assay [10] it was 50.4%; in [11] it was 40.2%; in assay [12], 66.8%. Also, the growth is 90.6% in [13]; 106% in assay [14]; 88.9% in [15]; 97.8% in assay [16]; 96.3% in [18]; 97.4% in assay [19].
For `COc1cc(/C=N/NC(=O)c2ccc(C(F)(F)F)nc2Nc2cc(Cl)ccc2C)cc(OC)c1OC`, the growth in [1] is 88.8%; in [2], 93.6%; in assay [3], 93.9%; in assay [4] it was 103%; in assay [5] it was 119%; in [6] it was 104%. Also, the growth in assay [7] is 77.5%; in assay [8], 100%; in assay [9], 51.5%; in assay [10], 61.8%; in assay [11], 91.8%; in [12], 64.7%. Moreover, the growth is 99.8% in assay [13]; 103% in assay [14]; 104% in assay [15]; 106% in assay [16]; 123% in assay [17]; 104% in assay [18]. Besides, the growth in assay [19] is 98.3%.
Take `NC(=O)NS(=O)(=O)c1ccc(N2N=C(C(F)(F)F)CC2c2cc(C(F)(F)F)cc(C(F)(F)F)c2)cc1` (centres undefined): the growth in [1] is 11.2%; in [2], 58.5%; in assay [3] it was 83.5%; in [4], 49.6%; in assay [5] it was 85.6%; in [6], 80.7%. Besides, the growth was 78.9% in [7]; 70.1% in assay [8]; 37.4% in [9]; 43.2% in assay [10]; 66.2% in assay [11]; 2.36% (active) in assay [12]. Further, the growth in [13] is 79.8%; in [14], 85.7%; in assay [15] it was 69.7%; in assay [16] it was 93%; in assay [17], 69.7%; in [18], 66.5%. Also, in [19], the growth is 77%.
With `CC(=O)OC1Oc2cc(C)c(C)cc2-c2oc(=O)c(-c3ccccc3)cc21` (centres undefined), the growth is 17.3% in assay [1]; 40.5% in assay [2]; 43.6% in assay [3]; 16.5% in assay [4]; 13.9% in [5]; 34% in [6]. Besides, the growth in assay [7] was 24.8%; in assay [8], -1.55% (active); in [9], -37.8% (active); in assay [10] it was -20.4% (active); in assay [11] it was -42.2% (active); in assay [12], -18.1% (active). Besides, the growth was 24.4% in assay [13]; 67.9% in assay [14]; 42% in assay [15]; 11.6% in assay [16]; -39.9% (active) in [17]; -19.5% (active) in [18]. Further, the growth in [19] was 25.3%.
Consider `COc1ccc2cc(-c3nc4ccccc4[nH]3)c(=O)oc2c1`, for which the growth in assay [1] was 22.1%; in [2], 77.3%; in assay [3] it was 92.3%; in assay [4], 94.2%; in [5] it was 119%; in assay [6], 86.2%. Also, the growth in assay [7] is 82.2%; in assay [8], 95.6%; in assay [9], 95.3%; in assay [10] it was 97.7%; in assay [11] it was 36.5%; in assay [12], 115%. Besides, the growth in assay [13] is 101%; in assay [14] it was 101%; in [15] it was 99.3%; in assay [16] it was 104%; in assay [17], 106%; in assay [18], 125%. Moreover, the growth in assay [19] was 93%.
